Laboratory results taken from PubChem BioAssay AID463173 (ICCB-Longwood Screening Facility, Harvard Medical School, 2010).
Hit rate of the full screen: of about 52,000 compounds, about 1,700 (3.3%) were called active. Cut-off read from the data, not from the text of the source: active = survival mostly below about 52% (no sharp cut-off); inactive = mostly above about 56%. The list comes from a sample in which actives are over-represented; it also holds similar structures and randomly drawn compounds.

tested on: Wild type; assay: growth inhibition of S. aureus wild type versus tarO mutant, primary screen, teichoic acid synthesis inhibitors, RN4220, OD600 (AID 463173); settings: S. aureus RN4220 wild type/DeltatarO growth, OD600, 18 h, stronger effect = lower value, screened at 18.75 µg/mL (by protocol)

SMILES	survival
Cc1cccc(-n2ccnc2SCC(=O)Nc2ccc(F)cc2F)c1C	71% (inactive)
Cc1ccc(C)c(CN2CCCN(Cc3ccccc3C)S2(=O)=O)c1	76% (inactive)
Oc1ccc(-c2nnc(SCc3ccc(Cl)cc3)o2)cc1	112% (inactive)
COc1ccccc1CN1C(=O)C(=O)c2cccc(C)c21	107% (inactive)
COc1ccccc1-c1nnc(SCC(=O)OC(C)C)n1-c1ccccc1	115% (inactive)
Cc1cc([N+](=O)[O-])ccc1NC(c1nnc(-c2ccccc2)o1)c1ccccc1F (centres undefined)	99% (inactive)
Cc1ccc2nc(N(CCCN(C)C)C(=O)c3ccc(Br)s3)sc2c1	90% (inactive)
COCCNC(=O)CSc1nnc(-c2ccc(OC)c(OC)c2)c(-c2ccc(OC)c(OC)c2)n1	68% (inactive)
CCOC(=O)c1c(C)[nH]c(C)c1S(=O)(=O)N(C)CC(=O)Nc1ccc(C)c(N(C)C)c1	73% (inactive)
COc1ccccc1C(=O)Nc1ccc2oc(-c3cccc(Cl)c3Cl)nc2c1	100% (inactive)
O=C(Nc1ccc(Br)cc1)Nc1nc2c(s1)CCCCCC2	82% (inactive)
Cn1c(=O)c2c(-c3ccccc3)n3c(c2n(C)c1=O)C(c1ccccc1[N+](=O)[O-])Nc1ccccc1-3 (centres undefined)	76% (inactive)
Cc1ccc(C)c(CN2C(=O)c3ccccc3Sc3ccc(C(=O)NCc4ccco4)cc32)c1	-1% (active)
CCC(C(=O)Nc1cc(C)ccc1OC)n1nnc(C(=O)OC)c1C(=O)OC (centres undefined)	89% (inactive)
CSc1ncc(C(=O)N2CCN(c3cccc(Cl)c3)CC2)c(C)n1	-3% (active)
CCOc1ccc(CNC(=O)C2CCN(Cc3cc4ccccc4n3Cc3ccccc3C)CC2)cc1	60% (inactive)
COc1cccc(N2CC(NC(=O)COc3ccc4ccccc4c3)CC2=O)c1 (centres undefined)	94% (inactive)
COc1ccc(-c2nnn(CC(=O)Nc3sc4c(c3C#N)CCCC4)n2)cc1	109% (inactive)
O=S(=O)(c1ccc(Cl)cc1)c1nc(-c2cccs2)oc1N1CCCCC1	45% (inactive)
CN(C)CCNC(=O)c1ccc(Cn2c(=O)c3cccn3c3cccnc32)cc1	89% (inactive)
CCC(=O)N1CCN(c2ccc(NC(=O)c3ccccc3)cc2)CC1	99% (inactive)
COc1ccc(NC(=O)c2c(C(=O)Nc3ccccc3)sc3nc(C)cc(=O)n23)cc1	93% (inactive)
CCCCc1nc2ccccc2n1CC(=O)N(COCC)c1c(C)cccc1CC	-1% (active)
COc1ccc(OCC(=O)NCCO)cc1	116% (inactive)
CCOc1cccc(CC(=O)N2CCc3c([nH]c4ccccc34)C2c2ccccc2)c1OCC (centres undefined)	81% (inactive)

SMILES	survival
COc1ccccc1NC(=O)CSc1nc(-c2ccccc2F)nc2cc(=O)[nH]n12	73% (inactive)
CCOC(=O)c1c(-c2ccccc2)oc2ccc(NS(=O)(=O)c3ccc(C)cc3C)cc12	51% (inactive)
CCOc1ccccc1NC(=O)Cn1nnc(C(=O)NCc2ccc(F)cc2)c1N	101% (inactive)
CCOc1ccc(NC(=O)c2cc3c(C)nn(-c4ccccc4)c3s2)cc1	78% (inactive)
CC(C)NS(=O)(=O)c1ccc(OCC(=O)N2CCN(c3ccccc3F)CC2)cc1	89% (inactive)
CSc1cccc(Nc2cc(C(=O)NCCCN(Cc3ccccc3)C(C)C)c3ccccc3n2)c1	75% (inactive)
CC(=O)N1N=C(N)SC1c1ccccc1 (centres undefined)	104% (inactive)
N#Cc1c(-n2ncnc2-c2ccc(Br)cc2)sc2c1CCCCC2	2% (active)
COc1ccccc1Nc1cc(C)nc2nc(-c3ccccc3)nn12	14% (active)
CN(Cc1ccccc1)S(=O)(=O)c1ccc(F)c(C(=O)Nc2cc(Cl)cc(Cl)c2)c1	76% (inactive)
Cc1ccc(NCC(=O)N=Nc2c(O)[nH]c3ccccc23)cc1	114% (inactive)
COc1ccc2c(c1)cc1c(=O)n(CC(=O)NCCc3ccccc3)nc(C)n12	81% (inactive)
CC(C)NC(=O)CCSc1nc(-c2ccc3c(c2)OCO3)cc(C(F)(F)F)n1	77% (inactive)
CCC(Oc1ccccc1-c1nnc(-c2ccccc2)o1)C(=O)Nc1ccc(C(C)=O)cc1 (centres undefined)	118% (inactive)
CCOc1ccc(CNS(=O)(=O)c2ccc3[nH]c(=O)ccc3c2)cc1	80% (inactive)
O=C(NCC12CC3CC(CC(C3)C1)C2)c1cc2nc(-c3ccc(Cl)cc3)cc(C(F)(F)F)n2n1	60% (inactive)
CC(C(=O)NCC1CCCO1)N(C(=O)c1snc(C(N)=O)c1N)c1cccc(F)c1 (centres undefined)	101% (inactive)
CCS(=O)(=O)c1oc(-c2ccc(F)cc2)nc1S(=O)(=O)c1ccc(Br)cc1	-1% (active)
Cc1ccc2ccc(C(Nc3ccccn3)c3ccccc3)c(O)c2n1 (centres undefined)	69% (inactive)
CCc1ccccc1NC(=O)c1sc2nc3n(c(=O)c2c1C)CCC3	90% (inactive)
COc1ccc(Cl)cc1NC(=O)COC(=O)CC(C)(C)CC1=NS(=O)(=O)c2ccccc2N1	81% (inactive)
CCOC(=O)c1cnc2c(C)cc(C)cc2c1Nc1cccc(C(=O)O)c1	23% (active)
CS(=O)(=O)NCCc1csc2nc(-c3ccccc3)nn12	-4% (active)
NC(=O)CSc1ncc2c(n1)-c1ccccc1N(Cc1ccccc1)S2(=O)=O	69% (inactive)
Cc1ccccc1Cn1c(CCCNC(=O)C2CCCCC2)nc2ccccc21	101% (inactive)

SMILES	survival
Cc1cccc(C(=O)Nc2ccc(-c3nc4cc(C(C)C)ccc4o3)cc2)c1	47% (inactive)
COc1ccc(CC(=O)NCCS(=O)(=O)N2CCN(c3ccccc3F)CC2)cc1OC	66% (inactive)
Cc1cc(-c2nc3ncccc3o2)ccc1NC(=O)COc1ccc(C(C)(C)C)cc1	26% (active)
Cc1cccc(OCC(=O)N(Cc2ccccc2)c2ccccn2)c1	87% (inactive)
CN(C)c1ccc(CNC(=O)CCC(=O)N2Cc3ccccc3Oc3ncccc32)cc1	77% (inactive)
COc1ccccc1CNC(=O)c1c[nH]c2ccc(S(=O)(=O)Nc3cc(C)cc(C)c3)cc2c1=O	67% (inactive)
O=C(NCc1ccccc1)c1nc[nH]c1C(=O)NCc1ccccc1	123% (inactive)
COc1ccc(OCC(=O)Nc2cc(-c3nc4ccccc4o3)ccc2Cl)cc1	104% (inactive)
Fc1ccc(-c2cc(C(F)(F)F)nc(NCc3ccccc3)n2)cc1	93% (inactive)
CCC1CCCCN1CC(=O)N1CCCc2c1c(=O)oc1ccc(OCc3ccccc3)cc21 (centres undefined)	3% (active)
Cc1ccc(OCc2cc(=O)n3c4c(sc3n2)CCCC4)cc1C	80% (inactive)
O=C(CSc1nc2ncccc2o1)Nc1ccc(Cl)cc1F	81% (inactive)
CCc1nc2ccccc2n1CCCCOc1ccc(Cl)cc1	2% (active)
CCn1cc(C(=O)NCCCOC(C)C)c(=O)c2cc(S(=O)(=O)N3CCOCC3)ccc21	131% (inactive)
CCOC(=O)c1cnc2c(C)c(Cl)ccc2c1NCCc1ccc(OC)c(OC)c1	4% (active)
COc1ccc(OC)c(NC(=O)Cn2cc(C(=O)c3ccc(Cl)cc3)c(=O)c3cc(OC)ccc32)c1	68% (inactive)
CCOC(=O)c1cnc2c(C)cc(C)cc2c1Nc1ccc(OCc2ccccc2)cc1	11% (active)
CCc1ccc(S(=O)(=O)Nc2cc3c(cc2C)n(C)c(=O)c(=O)n3C)cc1	57% (inactive)
O=C1C2=C(Nc3ccccc3SC2c2ccccc2C(F)(F)F)c2ccccc21 (centres undefined)	11% (active)
O=C(Nc1cccc2c1CCCC2)N1CCOc2ccc(Cl)cc21	83% (inactive)
CCOCCCNC(=O)c1cnc2sc(N3CCCCCC3)nn2c1=O	68% (inactive)
CCc1nnc2c3ccccc3nc(Nc3cc(C)cc(C)c3)n12	37% (inactive)
CCOC(=O)C1CCN(c2nc3ccccc3nc2Cl)CC1	-26% (active)
O=C(O)c1c(-c2ccccc2)oc2ccc(OCc3c(F)cccc3Cl)cc12	38% (inactive)
Cc1ccc(S(=O)(=O)NCC(c2ccco2)N2CCOCC2)cc1 (centres undefined)	78% (inactive)

SMILES	survival
CCOC(=O)c1ccc(NC(=O)CSc2nnc(CNC(=O)c3ccc(OC)cc3)n2CC)cc1	134% (inactive)
COc1ccc(OC)c(NC(=O)CSc2nc3ccccc3nc2N2CCCCC2)c1	-10% (active)
COc1ccccc1NC(=O)CN(C)S(=O)(=O)c1cccc2cccnc12	117% (inactive)
CCOc1ccc(C(=O)c2c(N)c(-c3nc(-c4ccc(OCC)cc4)cs3)c3ccccn23)cc1	103% (inactive)
COc1ccc(NC(=O)c2cc(C(C)=O)n3ccccc23)cc1Cl	87% (inactive)
CCOCCCNC(=O)c1ccc(-c2nc(CS(=O)(=O)c3ccccc3)c(C)o2)cc1	87% (inactive)
Cc1ccccc1CNC(=O)Cc1csc2ccccc12	94% (inactive)
Nc1cccc(Cl)c1N1CCOCC1	110% (inactive)
CCOC(=O)c1c(Nc2cccc(C)c2)nnc(-c2ccccc2)c1-c1ccccc1	0% (active)
Cc1nc(SCc2ccc(Cl)cc2)c(C#N)c(C)c1Cl	32% (inactive)
O=C(CCc1ccccc1)Nc1ccccc1	105% (inactive)
CCN(C(=O)c1sc2nc3n(c(=O)c2c1C)CCCCC3)c1ccc(OC)cc1	83% (inactive)
O=C(NCc1ccccc1)c1nc(S(=O)(=O)Cc2ccc(F)cc2)ncc1Cl	-5% (active)
O=C(Cn1cnc2onc(-c3ccc(F)cc3)c2c1=O)N1CCN(c2ccccc2F)CC1	71% (inactive)
Cc1cccc(-n2cnc3cc(C(=O)NC4CCCCCC4)ccc32)c1	124% (inactive)
COc1cccc(-c2cc(C(=O)NCc3ccc(F)cc3)no2)c1	71% (inactive)
Cc1ccn2c(Nc3ccc(F)cc3)c(-c3ccccn3)nc2c1	79% (inactive)
CCCN1CCN(CCCNC(=O)c2cc3c(s2)-c2ccccc2OC3)CC1	83% (inactive)
COc1ccc(CNC(=O)C2CCN(c3nc4ccccc4[nH]3)CC2)cc1OC	47% (inactive)
O=C(Cc1cccs1)NC1CC(=O)N(c2ccc(F)cc2)C1 (centres undefined)	95% (inactive)
COCCNC(=O)CSc1nc(-c2ccccc2)[nH]c1-c1ccc(OC)cc1	74% (inactive)
CSc1nc(C)cc(Nc2cccc(C(=O)O)c2)n1	87% (inactive)
CCOc1ccccc1C(=O)Nc1cccc2ccc(C)nc12	49% (inactive)
CCc1cccc(NC(=O)Cn2c(=O)n(CCc3ccc(OC)c(OC)c3)c(=O)c3ccccc32)c1	124% (inactive)
